The values that follow come from ChEMBL document CHEMBL3988442, “University of Dundee, Small-Polar-MMV Screening Library” (2021).

Screen size: about 69,000 compounds; about 950 (1.4%) showed an effect of 50% or more. Only a selection was taken, and strong results are over-represented in it overall.

This experiment relates to Mycobacterium tuberculosis. Nature of the experiment: Cornell M. t heat shock assay. Note: in the data most compounds retested in dose-response had high values. Type of experiment: functional, organism-based. The arrangement: dose or concentration left out as unconfirmed.
On to `CCCN1CCC(c2nc3ccc(-c4ccccc4)cn3n2)CC1.O=C(O)C(F)(F)F`, for which the “Percent Effect” value is -8.011%.

For the molecule `COc1ncccc1CNC1CCc2c(ccc(=O)n2C)C1.O=C(O)C(F)(F)F.O=C(O)C(F)(F)F` (stereo unspecified), the “Percent Effect” value is on record as 17.68%. Under `CC(C)(C)C(=O)N1CC(=O)N(Cc2ccco2)CC(O)C1` (stereo unspecified) stands 52.39%; under `CN(CCc1cccc2ccccc12)Cc1nc(N)nc(N(C)C)n1`, 75.75%.

In the case of `Cc1ccc(CN2CC[C@@H](NC(=O)c3cccnc3)[C@H](O)C2)o1`, the “Percent Effect” value is 8.326%. Turning to `Cc1csc(C(Cc2ccsc2)NC(=O)CN(C)Cc2ccccn2)n1.Cl` (stereo unspecified), the “Percent Effect” value amounted to 82.59%. Under `O=C(O)C(F)(F)F.O=C(O)C(F)(F)F.c1cc(CO[C@@H]2CN(Cc3ccoc3)[C@@H]3CCCO[C@@H]32)ccn1` stands 21.84%; under `O=C(CCc1cncc(F)c1)NS(=O)(=O)c1ccc(F)cc1F`, 21.56%; under `CSc1ccc(C(=O)N2CC(=O)N(CC3CC3)CC(O)C2)cc1` (stereo unspecified), 13.44%. Under `Cc1ccc(CN2CC[C@@H]3OCCN(S(C)(=O)=O)[C@H]3CC2)s1.O=C(O)C(F)(F)F` stands 16.37%; under `CC(=O)N1CCC2(CC1)COCCN2Cc1ccc(F)cc1.O=C(O)C(F)(F)F`, -4.953%.

On to `CN(C)C(=O)C1OC2(CCNCC2)c2ccccc21.O=C(O)C(F)(F)F` (stereo unspecified), for which the “Percent Effect” value is -39.36%. Turning to `CCn1ncnc1CN(C/C=C/c1ccccc1)CCOC`, the “Percent Effect” value was -13.31%. As for `COCC1Cn2nnc(-c3cnn(C)c3)c2CN1Cc1ccoc1.O=C(O)C(F)(F)F` (stereo unspecified), the “Percent Effect” value was 5.008%.

For `CC(C)C(=O)N1CCN(Cc2ccccn2)CC2(CC(=O)N(C)C2)C1.O=C(O)C(F)(F)F.O=C(O)C(F)(F)F` (stereo unspecified), the “Percent Effect” value is recorded as -3.72%. Consider `COc1ccc(NC(=O)NC(C)Cn2cccn2)cn1` (stereo unspecified), for which the “Percent Effect” value was 0.2337%. With `COCc1nc(N2CC[C@H](N(C)C)C2)c2cnn(C)c2n1`, the “Percent Effect” value was determined as -4.11%. Under `CCOCC1CN(Cc2ccoc2)Cc2nn(C)cc21.O=C(O)C(F)(F)F` (stereo unspecified) stands -18.76%; under `Cc1[nH]ccc1C(=O)N1CCCC(c2nccn2Cc2cscn2)C1` (stereo unspecified), -1.058%; under `Cc1cnn(CC2CCCN2Cc2nc(C)c3ccccc3n2)c1` (stereo unspecified), 101.6%. In the case of `COCCN(C)c1ccc(NCc2cccnc2)nc1`, the “Percent Effect” value is listed as 21.66%. The result for `CNC(=O)[C@H]1C[C@@H]2CN(Cc3ccc(OC)cc3)C[C@H]1O2.O=C(O)C(F)(F)F` reads 15.08%. The result for `CC(CCSc1ccccc1)N1CCN(C(=O)c2cccs2)CC1` (stereo unspecified) reads 96%; that for `CCOCc1cnc2n1CCN(C(=O)C1=CCCC1)C2C` (stereo unspecified), -7.076%. Regarding `O=C(Nc1cccnc1)[C@@H]1COC[C@H]2CN(C3CCCC3)C[C@H]21.O=C(O)C(F)(F)F.O=C(O)C(F)(F)F`, the “Percent Effect” value was -37.6%. `c1ccc2c(c1)OCCCC2NCc1nnc2n1CCCCC2` (stereo unspecified): the “Percent Effect” value was 7.956%. Under `CCc1c(C)sc(NC(=O)CN2CCOCC2)c1C(=O)OC` stands 24.22%; under `COCCCNC(=O)CN(C)C(=O)c1cc(C)ccc1O`, 5.458%.

In the case of `Cc1cc(NCCSc2nccn2C)n2nc(C)c(C)c2n1`, the “Percent Effect” value is 72.35%.

Take `CCCc1cc(=O)[nH]c(-c2cccc(CN3CCCCCC3)c2)n1`: the “Percent Effect” value is on record as -11.64%. Under `O=C(O)C(F)(F)F.O=C(c1ccc2ccccc2n1)N1CCC2(CCN2c2ncccn2)C1` (stereo unspecified) stands -9.605%; under `Cl.c1csc(-c2noc(C3CNC3)n2)c1`, 3.28%. Turning to `CC(=O)N1CCC12CCN(Cc1ccco1)CC2.O=C(O)C(F)(F)F`, the “Percent Effect” value stood at -13.47%. Turning to `CCOCC1CN(Cc2ccc(F)cc2)Cc2nn(C)cc21.O=C(O)C(F)(F)F` (stereo unspecified), the “Percent Effect” value is listed as -29.18%.

As for `Cc1ccc(CN(C)C(=O)CN2CCCC2c2cnn(C)c2)o1` (stereo unspecified), the “Percent Effect” value is on record as 15.31%. Turning to `Cn1ccnc1-c1noc(NCc2ccc(Br)cc2)n1`, the “Percent Effect” value worked out at -1.325%. Under `CC/N=c1\nc(NCC)nc2n1C(O)(Nc1cccc(Cl)c1Cl)CS2` (stereo unspecified) stands 0.756%; under `Cc1nnc(CSc2n[nH]c(-c3ccccn3)n2)o1`, 13.15%.

Consider `Cc1ccc(CN(Cc2nc3c(cnn3C)c(=O)[nH]2)C(C)C)s1`, for which the “Percent Effect” value is -2.161%. The result for `CCc1ncc(C(=O)N2CC[C@@H]3CC[C@H](C2)N3C)cn1` reads -16.81%; that for `Cn1cccc1CNCC1CCCn2cc(C(C)(C)C)nc21` (stereo unspecified), 1.286%.

`Cc1nc(CN2CCC23CCN(Cc2ccoc2)CC3)cs1`: the “Percent Effect” value amounted to 94.23%. Regarding `CSc1nccc(-c2cccc(-c3ccn(CC4COCCO4)n3)c2)n1` (stereo unspecified), the “Percent Effect” value is 87.01%. On to `O=C(O)C(F)(F)F.O=C1Nc2ccccc2C12CCN(c1nccs1)CC2`, for which the “Percent Effect” value was -0.7259%. Take `Cc1cccc(CN2Cc3nccn3CC(CN3CCOCC3)C2)c1.O=C(O)C(F)(F)F.O=C(O)C(F)(F)F` (stereo unspecified): the “Percent Effect” value worked out at -25.56%. Consider `Cc1ncc(CN(Cc2ccccn2)Cc2ccccc2Cl)n1C.O=C(O)CC(O)(CC(=O)O)C(=O)O`, for which the “Percent Effect” value was 34.76%.
